Assay outcomes from PubChem BioAssay.
hiPSC survival = enhancers of single-cell hiPSC survival, primary screen, ATPlite luminescence. 100% = ROCK inhibitor wells, 0% = DMSO. survival enhancement, % at 20 µM. hit rate 0.044% among 360,000; in the data active = survival enhancement above about 18%;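 also: cells exposed to compounds for 16 hours before the ATP read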
V-ATPase pH = regulators of yeast V-ATPase proton pumping, primary screen, pHLuorin cytosolic pH fluorescence; S. cerevisiae; response, % at 10 µM; hit rate 0.37% among 350,000; AID 504577, 2011; in the data active = response mostly above about 7.3%, no sharp cut-off; inactive = mostly below about 5.4%; also: actives read high
Yeast superoxide = reduction of superoxide in aged yeast, primary screen, HTS; AID 2690, 2010; superoxide response (% of plate mean), % at 10 µM; S. cerevisiae aged cells, superoxide DHE fluorescence; stronger effect = lower value; hit rate 0.18% among 330,000;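 active = superoxide response under a set limit, about three screen SD below normal, cut at about 65% in these data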;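 also: yeast aged for seven days with compound at 30 °C before DHE staining; 100% = average MFI of all compound-treated wells on the plate with controls excluded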
Fh CTSL1 inh = Fasciola hepatica cathepsin L1 inhibitors, primary screen, counter-screen for PFM18AAP inhibitor project, biochemical, QFRET, fluorogenic peptide substrate | inhibition, % at 5.96 µM | recombinant F. hepatica cathepsin L1, Z-Leu-Arg-MCA fluorescence | hit rate 0.49% among 300,000;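 active = inhibition above the mean of all tested compounds plus 3 SD, set per screening campaign, cut at about 17% in these data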;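 also: 0% = plate median of test compound wells and 100% = 1 µM Z-Phe-Ala-diazomethylketone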
Superoxide pick = superoxide lowering in aged yeast cells, confirmation, cherry picked compounds; shares compounds with Yeast superoxide; S. cerevisiae aging, superoxide DHE fluorescence; stronger effect = lower value; superoxide response (% of plate), % at 10 µM; hit rate 1% among 850;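 active = superoxide signal below 65% of the plate average of sample wells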;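 also: cells aged with compound for 7 days at 30 degrees C before staining; 100% equals mean DHE fluorescence of all compound wells on the plate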
DHE fluor count = DHE quenching or ROS scavenging interference in aged yeast, artefact control for yeast caloric restriction mimetic project, S. cerevisiae BY4741, flow cytometry; DHE fluorescence; stronger effect = lower value; fluorescence response, % at 10 µM; shares compounds with Yeast superoxide; 850 tested, under 10 active;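 active = fluorescence response below 15%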;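 also: percent of the mean fluorescence averaged over all compound wells on the plate; lower means stronger quenching of DHE signal or ROS scavenging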
Numbers without * were called inactive; . = not tested or not shown. A selection: hits, their analogues and other compounds. The true share with any hit is near 1%.

SMILES	hiPSC survival	V-ATPase pH	Yeast superoxide	Fh CTSL1 inh	Superoxide pick	DHE fluor count
O=c1c(Cc2c(F)cccc2Cl)c(O)ccn1C1CCCCCC1	-1	1	104	-2	.	.
O=C(COn1nnc2ccc(C(F)(F)F)cc21)Nc1nnc(-c2ccccc2)o1	1	1	60*	-1	98	111
COc1cccc(NC(=O)COC(=O)CNS(=O)(=O)c2c(F)cccc2F)c1	0	1	88	-14	.	.
COc1ccc(N(CC(=O)Nc2ccc(Cl)cc2)S(=O)(=O)c2c(C)n[nH]c2C)cc1	0	1	106	-1	.	.
COc1ccc(-c2cc(C(=O)N3CC4(C)CC3CC(C)(C)C4)no2)cc1 (stereo not given)	0	3	87	2	.	.
CC1CN(S(=O)(=O)c2cccc(C(=O)NCC3COc4ccccc4O3)c2)CC(C)O1 (stereo not given)	-1	-1	83	.	.	.
CCCn1c(SCC(=O)NC(=O)NC(C)(C)C)n[nH]c1=O	0	-5	92	-3	.	.
CN(C)S(=O)(=O)c1ccc(C(=O)OCn2nnc3ccccc3c2=O)cc1	0	-2	65*	-23	103	91
O=C(CN1CCN(c2ccccn2)CC1)Nc1ccc(OC(F)(F)F)cc1	-1	2	109	-13	94	111
CCC(CO)NCc1ccc2c(c1)n(C)c(=O)n2C (stereo not given)	3	-6	61*	-2	121	120
O=[N+]([O-])c1cc(Br)c(Nc2ccccc2)c([N+](=O)[O-])c1	0	-3	53*	3	84	100
COCCN(C(=O)COc1ccccc1)c1nnc(-c2cccnc2)s1	-1	-5	100	1	.	.
COc1ccc(CNC(=O)C[C@H]2C(=O)N(C3CCCCC3)C[C@@H]2Cc2ccccc2)cc1	-1	-2	100	-1	.	.
COc1ccc2nc3ccccc3nc2c1NC(=O)c1ccccc1Cl	2	-1	53*	1	80	93
COC(=O)c1ccccc1NS(=O)(=O)c1ccc(F)cc1	-1	-1	127	5	104	86
OC(CN1CCOCC1)Cn1c2ccccc2c2ccccc21 (stereo not given)	0	5	44*	-10	97	105
COc1ccc(-c2sc3cc4c(cc3c2C#CCO)OCO4)cc1	2	-4	63*	.	103	92
COc1cc(C)c(S(=O)(=O)N2CCN(C)CC2)cc1C	3	-4	114	0	.	.
Cc1n[nH]c(=S)n(/N=C/c2cccc([N+](=O)[O-])c2)c1=O	-1	3	61*	5	97	95
Cc1ccc(N2CN=C3SCC(=O)N3C2)cc1C	-2	-3	97	-4	.	.
NC(N)=Nc1nc(CCN2C(=O)c3ccccc3C2=O)cs1	-2	-1	95	5	.	.
CC1Oc2ccccc2N(CC(=O)c2ccccc2)C1=O (stereo not given)	0	-3	60*	0	111	93
COc1ccc(/C(N)=N/OC(=O)Cc2ccc(C)cc2)cc1	0	-1	104	-8	.	.
COCCN1C(=O)COc2ccccc2C1C(=O)NC(C)(C)C (stereo not given)	-1	.	.	.	.	.
COCCN(C(=O)CSc1ncc(C(F)(F)F)cc1Cl)c1c(N)n(Cc2ccccc2)c(=O)[nH]c1=O	-1	-2	91	0	.	.
SMILES	hiPSC survival	V-ATPase pH	Yeast superoxide	Fh CTSL1 inh	Superoxide pick	DHE fluor count
O=C(OCC(=O)N1CCCC1)c1ccccc1C(=O)c1ccccc1	0	-1	100	.	.	.
CCN(CC)S(=O)(=O)c1ccc(N2CCCC2)c(NC(=O)Cc2ccccc2)c1	0	-1	40*	4	110	108
COc1ccc(C(=O)CN2C(=O)c3ccccc3C2=O)c(OC)c1	0	0	63*	2	118	117
CCOC(=O)c1c(NC(=O)CSc2nnnn2-c2ccccc2OCC)sc2c1CC(C)(C)NC2(C)C	0	-2	89	4	.	.
CCOc1ccc(/C=C2/Sc3ccc(C(=O)N4CCN(C(=O)c5ccco5)CC4)cc3N(C)C2=O)cc1OC	.	.	84	1	.	.
NC(=O)c1oc2ccccc2c1NC(=O)c1ccc(F)cc1	-3	3	100	-1	.	.
CN1CCN(C2=Cc3cc(Cl)ccc3Sc3cc(F)ccc32)CC1	0	-1	60*	5	94	93
O=C(/C=C/c1cccc([N+](=O)[O-])c1)N1CCN(C(=O)c2ccco2)CC1	1	0	104	-2	.	.
CCCCn1c(N)c(N(CC(C)C)C(=O)c2ccc(-c3ccc(C(C)=O)cc3)o2)c(=O)[nH]c1=O	0	2	65*	7	110	103
c1ccc(-n2ncc3c(NCc4ccco4)ncnc32)cc1	-1	0	87	-1	90	90
Cc1ccc(C)c(N2CCN(S(=O)(=O)c3cc4c(cc3C)NC(=O)CO4)CC2)c1	2	2	88	5	.	.
Cc1ccc[n+](CC(=O)Nc2cccc([N+](=O)[O-])c2)c1	0	2	110	2	.	.
Cc1ccc(C(=O)N2CCN(c3ccccc3)CC2)cc1C	0	0	91	5	90	89
CCn1c(SCC(=O)Nc2ccc(C(=O)OC)cc2)nnc1-c1cccs1	-1	-6	89	-2	105	101
O=S1(=O)CC(N2CCN(CC3CC3)CC2)CN1Cc1cn(Cc2ccccc2C(F)(F)F)nn1 (stereo not given)	0	.	.	.	.	.
OC(CN1CCCCC1)Cn1c2ccc(Cl)cc2c2cc(Cl)ccc21 (stereo not given)	-1	-1	45*	-2	96	93
CS(=O)(=O)Nc1ccc(C(=O)N2CCN(c3ccccc3)CC2)cc1	5	1	88	-1	92	91
Cc1ccc(CNS(=O)(=O)c2ccc(C(F)(F)F)cc2)n1C	0	-3	112	1	.	.
CN(CCCC1CCCC1)C(=O)CC1C(=O)NCCN1Cc1cccc(F)c1F (stereo not given)	2	0	107	6	.	.
CCOC(=O)c1c(NC(=O)CSc2nnnn2-c2ccccc2)sc2c1CC(C)(C)NC2(C)C	0	3	62*	2	106	106
COC(=O)c1ccc(NC(=O)CSc2ccc(-c3ccccn3)nn2)cc1	1	-2	102	3	82	98
Cc1ccc(NC(=O)c2sc3nc(C)cc(C)c3c2N)cc1	0	8	56*	3	104	100
CC(=O)Nc1ccc(NC(=O)CN2CCN(c3ccccn3)CC2)cc1	4	-2	53*	-8	101	94
CSc1ccc(-c2c(C#N)c(N)nc3c2CCCC3)cc1	0	-2	64*	1	101	104
C/C(=N\Nc1ccc([N+](=O)[O-])cc1)c1ccc(C#N)cc1	0	-7	93	5	.	.
CC[C@@H](C)[C@H](CN[C@H](CNC)[C@@H](C)O)NCCc1ccc(OC)cc1	-2	3	91	-2	.	.
CCN(CC)c1ccc(/C=C/c2cc(-c3ccccc3)c3ccccc3n2)cc1	-1	-84	55*	-4	91	101
CN(C)S(=O)(=O)c1ccc(NC(=O)CN2CCN(c3ccccn3)CC2)cc1	0	-4	80	-3	107	91
Cc1cccc(-n2ncc3c(N4CCOCC4)ncnc32)c1	-5	-1	97	1	100	91
CN(C(=O)Nc1cccc(C(F)(F)F)c1)C1CCCCC1	0	-4	54*	0	91	103
